Calls of active or inactive are those of the source. How the source made its calls: active means hit-call score of the fitted dose curve at least 0.9, where 1 is the maximum; inactive means score below 0.9.
Target: Hepatocyte nuclear factor 3-beta (Homo sapiens) (UniProt Q9Y261)
Experiment: ATG_FoxA2_CIS: Attagene CIS-FACTORIAL HepG2 Assay for human Forkhead box A2 (FOXA2) (AID 2282942)
Conditions: HepG2 cis-reporter transcription factor activity, 24 h; actives raise or lower the signal
Description: ATG_CIS is a cell-based, multiplexed-readout assay that uses HepG2, a human liver cell line, with measurements taken at 24 hours after chemical dosing in a 24-well plate.ATG_FoxA2_CIS is one of 52 assay component(s) measured or calculated from the ATG_CIS assay. It is designed to make measurements of mRNA induction, a form of inducible reporter, as detected with fluorescence intensity signals by Reverse transcription polymerase chain reaction (RT-PCR) and Capillary electrophoresis technology.Data from the assay component ATG_FoxA2_CIS was analyzed into 1 assay endpoint. This assay endpoint, ATG_FoxA2_CIS, was analyzed with bidirectional fitting relative to DMSO as the negative control and baseline of activity. Using a type of inducible reporter, measures of mRNA for gain or loss-of-signal activity can be used to understand the reporter gene at the transcription factor-level as they relate to the gene FOXA2. Furthermore, this assay endpoint can be referred to as a primary readout, because this assay has produced multiple assay endpoints where this one serves a reporter gene function. To generalize the intended target to other relatable targets, this assay endpoint is annotated to the dna binding intended target family, where the subfamily is forkhead box protein.
Human liver HepG2 cells are transiently transfected with multiple reporter transcription units (MRTUs) in 6-well plates using FuGene 6 reagent (Roche; 3 ml FuGene/1 mg DNA). The MRTU constructs are regulated by a cis-regulating element (promoter). […] A major difference between the CIS and TRANS system is that in CIS activities of endogenous TFs are measured, whereas the TRANS assay evaluates changes in activities of exogenous, chimeric NR-Gal4 proteins. […] At the end of 24 hour incubation, total RNA was isolated using TriZol reagent (Invitrogen). The isolated RNA is then reverse-transcribed using oligo(dT) primer and Mo-MLV reverse transcriptase (Invitrogen) with DNAse I (Ambion) treatment for 30 min. The one-tenth of the produced cDNA was amplified by PCR using Taq DNA polymerase (Invitrogen) and two reporter sequence-specific primers. The PCR products were fluorescently labeled by primer extension with 6-arboxyfluorescein (6-FAM) 5'-labeled reporter sequence-specific primer (2 min at 95 C, 20 s at 68 C and 10 min at 72 C) and these products were digested with 5U of HpaI (New England Biolabs) for 2h at 37 C. The fragments were purified using Qiaquick PCR columns (Qiagen), analyzed on an ABI 3130xL genetic analyzer (Applied Biosystems) with peak positions identified by using a set of X-rhodamine (ROX)-labeled MapMarker1000 molecular weight standards (BioVentures). The raw capillary electrophoresis data was processed using Attagraph software (Attagene).

Hepatocyte nuclear factor 3-beta (Homo sapiens), sequence (Q9Y261 whole entry, looked up): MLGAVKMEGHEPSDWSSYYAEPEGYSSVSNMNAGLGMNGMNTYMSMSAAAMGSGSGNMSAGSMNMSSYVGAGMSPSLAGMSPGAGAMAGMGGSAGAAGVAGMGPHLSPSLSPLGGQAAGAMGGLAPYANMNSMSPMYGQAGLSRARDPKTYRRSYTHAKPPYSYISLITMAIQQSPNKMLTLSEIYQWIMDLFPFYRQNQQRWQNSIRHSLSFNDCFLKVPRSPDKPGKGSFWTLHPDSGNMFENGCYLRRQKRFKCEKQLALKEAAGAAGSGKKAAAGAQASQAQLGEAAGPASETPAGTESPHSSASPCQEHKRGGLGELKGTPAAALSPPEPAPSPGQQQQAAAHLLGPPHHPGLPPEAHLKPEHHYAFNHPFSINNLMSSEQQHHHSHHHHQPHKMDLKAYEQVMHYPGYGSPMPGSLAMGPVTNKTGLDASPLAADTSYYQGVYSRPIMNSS

**Q.** For Cc1ccc(O)c(-n2nc3ccccc3n2)c1, which outcome is on record?
**A.** inactive

**Q.** Which outcome does the source give for CN(N=O)C(=O)N[C@@H]1[C@@H](O)[C@H](O)[C@@H](CO)O[C@@H]1O here?
**A.** inactive

**Q.** CCN(CCO)S(=O)(=O)C(F)(F)C(F)(F)C(F)(F)C(F)(F)C(F)(F)C(F)(F)C(F)(F)C(F)(F)F was tested. Which outcome did it give?
**A.** inactive

**Q.** With CO[Si](C)(CCC(F)(F)C(F)(F)C(F)(F)C(F)(F)C(F)(F)C(F)(F)F)OC as the compound, how does the outcome read?
**A.** inactive

**Q.** Which outcome does the source give for Brc1nc2ccccc2s1 here?
**A.** inactive

**Q.** Which outcome does the source give for C=CC(=O)OCC(F)(F)C(F)(F)C(F)(F)C(F)(F)C(F)(F)C(F)(F)C(F)(F)C(F)F here?
**A.** inactive

**Q.** With CCCCCCCCCCCCC[N+](C)(C)Cc1ccccc1 as the compound, how does the outcome read?
**A.** inactive

**Q.** With CC(C)(C)c1cc(CCC(=O)NCCCCCCNC(=O)CCc2cc(C(C)(C)C)c(O)c(C(C)(C)C)c2)cc(C(C)(C)C)c1O as the compound, how does the outcome read?
**A.** inactive

**Q.** Cc1ccc([N+](=O)[O-])c(C)c1 was tested. Which outcome did it give?
**A.** inactive

**Q.** O=S(=O)(OCC(F)(F)F)C(F)(F)C(F)(F)C(F)(F)C(F)(F)F was tested. Which outcome did it give?
**A.** inactive

**Q.** Cc1ccc(S(=O)(=O)C(I)I)cc1 was tested. Which AC50 did it give?
**A.** 43.7 µM (active)

**Q.** With CC(=O)C=O as the compound, how does the outcome read?
**A.** inactive

**Q.** O=C1c2ccccc2C(=O)c2c(Cl)cccc21 was tested. Which outcome did it give?
**A.** inactive

**Q.** Cc1ccc(O)cn1 was tested. Which outcome did it give?
**A.** inactive

**Q.** For CCN(CC)c1ccc2c(c1)Oc1cc(N(CC)CC)ccc1C21OC(=O)c2ccccc21, which outcome is on record?
**A.** inactive

**Q.** Which outcome does the source give for C=CC(=O)OCCC(F)(F)C(F)(F)C(F)(F)C(F)(F)F here?
**A.** inactive

**Q.** With CCOC(=O)C1CC(=O)C(=C(O)C2CC2)C(=O)C1 (stereo not given) as the compound, how does the outcome read?
**A.** inactive

**Q.** With Cc1cccc(C)n1 as the compound, how does the outcome read?
**A.** inactive

**Q.** Which outcome does the source give for CC(C)C(=O)OCc1ccccc1 here?
**A.** inactive

**Q.** How did the outcome turn out when CN(C(=O)C(F)(F)C(F)(F)C(F)(F)F)[Si](C)(C)C was run?
**A.** inactive

**Q.** With CCN=c1cc2oc3cc(NCC)c(C)cc3c(-c3ccccc3C(=O)OCC)c-2cc1C as the compound, how does the outcome read?
**A.** inactive

**Q.** Which outcome does the source give for O=C(Cl)c1ccc(Cl)cc1Cl here?
**A.** inactive

**Q.** CO[Si](CCCOCC1CO1)(OC)OC (stereo not given) was tested. Which outcome did it give?
**A.** inactive

**Q.** How did the outcome turn out when FC(F)(F)C(F)(F)C(F)(F)C(F)(F)C(F)(F)C(F)(F)C(F)(F)CCI was run?
**A.** inactive

**Q.** CCCCC(CC)COC(=O)c1ccc(N(C)C)cc1 (stereo not given) was tested. Which outcome did it give?
**A.** inactive

**Q.** Which outcome does the source give for Nc1cccnc1N here?
**A.** inactive

**Q.** For CC(C)CCCC(C)CCO (stereo not given), which outcome is on record?
**A.** inactive

**Q.** CNS(=O)(=O)C(F)(F)C(F)(F)C(F)(F)C(F)(F)C(F)(F)C(F)(F)C(F)(F)C(F)(F)F was tested. Which outcome did it give?
**A.** inactive

**Q.** Which outcome does the source give for OCCCc1cccnc1 here?
**A.** inactive

**Q.** CC1=CCC2C(=O)OC(=O)C2C1 (stereo not given) was tested. Which outcome did it give?
**A.** inactive

**Q.** For O=C1C=CC(=O)N1c1ccccc1, which outcome is on record?
**A.** inactive

**Q.** With CCc1ccc(C)nc1 as the compound, how does the outcome read?
**A.** inactive

**Q.** CC(O)C#CC(C)O (stereo not given) was tested. Which AC50 did it give?
**A.** 131 µM (active)

**Q.** With OCC(O)CC(F)(F)C(F)(F)C(F)(F)C(F)(F)C(F)(F)C(F)(F)C(F)(F)C(F)(F)F (stereo not given) as the compound, how does the outcome read?
**A.** inactive

**Q.** N#CCCOCCC#N was tested. Which outcome did it give?
**A.** inactive

**Q.** With CCCCCCCC/C=C\CCCCCCCC(=O)N(C)CC(=O)O as the compound, how does the outcome read?
**A.** inactive

**Q.** C=CCOC(=O)CC(C)C was tested. Which outcome did it give?
**A.** inactive

**Q.** How did the outcome turn out when O=C(O)C(F)(F)C(F)(F)C(F)(F)OC(F)(C(F)(F)F)C(F)(F)F was run?
**A.** inactive

**Q.** Which outcome does the source give for CC(C)(C)c1cc(Cc2cc(C(C)(C)C)c(O)c(C(C)(C)C)c2)cc(C(C)(C)C)c1O here?
**A.** inactive

**Q.** CCCCCCCCCCCCCCCCC was tested. Which outcome did it give?
**A.** inactive

— PubChem BioAssay (EPA / NIEHS)
